# Rows were chosen to be rich in hits. Some 7.5% of all compounds tested hit in one or more screens of this group.
# Rab9 promoter act – activators of Rab9 promoter. Huh7 Rab9 promoter-luciferase reporter, luminescence, 24 h. Potency, µM (top dose mostly 9.22 µM), without a hit: at the highest dose activation, negative = inhibition, actives largely listed as activators. actives 2.8% (n = 320,000); also: % of control where 0% means no effect; nearly all actives have a fitted effect of over 60% in size
#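 Cell-based reporter: Huh7 stable for Rab9 promoter-driven luciferase, plated in reduced-serum medium with 10% FBS at 1500 cells/well, compound-treated 24 h at 37 °C, luminescence read after 10 min reagent.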
# Luc counter – blocks Kinase-Glo luciferase, a counter-screen artifact; Kinase-Glo luciferase, ATP luminescence, 8 min; Q27757; actives 0.28% (n = 200,000); Potency, µM (series often up to 38.3 µM), inactives show at the highest dose activity change, negative = inhibition, usual class: inhibitors; also: % is scaled to controls: 0 for no effect and ±100 for the full control effect; nearly all actives have a fitted effect of over 60% in size
#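 Substrate mix (final 50 mM imidazole pH 7.2, 50 mM KCl, 7 mM MgCl2, 10 uM ATP, 0.01% Tween 20, 0.05% BSA) plus pin-tool compound, then Kinase-Glo detection mix; 8 min ambient, luminescence read.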
# NPC1 prom act – activates the NPC1 promoter; actives 2.4% (n = 320,000); Huh7 NPC1 promoter luciferase reporter, 24 h; Potency, µM (highest dose often 9.22 µM), for inactives: top-dose activation, most hits filed as activators; also: % of control where 0% means no effect; nearly all actives have a fitted effect of over 60% in size
#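 Luminescence read-out of NPC1 promoter-driven luciferase in stably transfected Huh7 cells; compounds delivered in DMSO and left 24 h at 37C, 5% CO2, qHTS titration format.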
# ELG1 genotox – inducers of genotoxicity in HEK293T ELG1-luciferase cells; Potency, µM (highest dose often 46 µM), for the others: at the top dose activity change, positive = activation, hits mostly activators; actives 1.3% (n = 330,000); AID 504466; HEK293T ELG1-luciferase reporter, luminescence, 16 h; also: % of control where 0% means no effect; nearly all actives have a fitted effect of over 60% in size
#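 After overnight (16 hr) compound treatment at 37 °C, ELG1-luciferase HEK293T cells were lysed with ONE-Glo; luminescence quantified 30 min later at room temperature.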
# SMN2 splice enh – increases expression of the SMN2 splice variant; HEK293 SMN2-luciferase splicing reporter, luminescence, 30-36 h; Potency, µM (titrated, usually from 46.1 µM), for inactives: at the highest dose activity change, positive = activation, most hits filed as activators; actives 2.8% (n = 210,000); AID 1458; also: % of control where 0% means no effect; nearly all actives have a fitted effect of over 55% in size
#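 HEK293 cells carry an SMN2 […]–luciferase reporter in which exon 7 inclusion puts luciferase in frame. Cells were plated 10-12 h before compound addition, then incubated 30-36 h at 37C. ONE-Glo luminescence was read; sodium butyrate at 4.5 mM final served as control.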
# FLuc modulator – firefly luciferase modulation, counter-screen for miR-21 project; Potency, µM (series often up to 57.5 µM), without a hit: at the top dose activity change, negative = inhibition, actives largely listed as inhibitors; actives 6.9% (n = 360,000); purified FLuc, Km substrates, luminescence inhibition; AID 588342;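 also: plate controls were vehicle for no effect and reference inhibitor for full effect; nearly all actives have a fitted effect of over 55% in size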
# Target sequence (P08659 whole entry, looked up): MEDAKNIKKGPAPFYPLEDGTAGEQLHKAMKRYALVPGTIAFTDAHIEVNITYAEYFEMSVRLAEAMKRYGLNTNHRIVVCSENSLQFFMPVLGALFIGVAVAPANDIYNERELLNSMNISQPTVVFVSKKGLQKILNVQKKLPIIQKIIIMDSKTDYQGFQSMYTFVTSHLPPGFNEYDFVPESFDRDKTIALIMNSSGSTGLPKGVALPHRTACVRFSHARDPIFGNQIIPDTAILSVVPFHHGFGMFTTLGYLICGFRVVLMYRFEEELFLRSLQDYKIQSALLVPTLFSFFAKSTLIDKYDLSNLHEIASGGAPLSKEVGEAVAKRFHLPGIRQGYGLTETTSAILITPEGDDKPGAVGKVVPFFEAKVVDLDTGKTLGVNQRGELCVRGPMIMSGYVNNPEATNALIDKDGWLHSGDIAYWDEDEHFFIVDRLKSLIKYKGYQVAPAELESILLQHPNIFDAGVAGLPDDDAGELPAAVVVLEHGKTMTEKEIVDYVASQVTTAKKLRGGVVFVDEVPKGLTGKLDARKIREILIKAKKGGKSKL
#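 Biochemical qHTS of compounds, final roughly 60 µM downward over six points, against 10 nM purified firefly luciferase using Km concentrations of substrates (10 uM D-luciferin, 10 uM ATP) in Tris acetate pH 7.5 buffer; luminescence output.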
# Numbers without * were called inactive; ? = inconclusive; · = no result given; [ ] = dose if it differs, or a comment. Calls follow the shape of the dose curve; as a rule, active = well fitted curve in the direction sought with a large enough effect; inconclusive = small, poorly fitted or top-dose-only effect, or another doubt; inactive = no such curve, though single readings can be large; an effect the other way counts as inactive or inconclusive. Potency is read from the fitted curve at half-maximal effect.
SMILES,Rab9 promoter act,Luc counter,NPC1 prom act,ELG1 genotox,SMN2 splice enh,FLuc modulator
CCN(CC)c1ccc(C(=O)NCc2nc3cccnc3n2Cc2ccc(C)cc2)cc1,·,·,·,·,·,-0.7%
CN1C(=O)/C(=C\C(=O)c2cccs2)c2ccccc21,-10.2%,-0.1%,4.0%,-12.8%,-19.7%,19µM*
O=C(Nc1nccs1)c1ccc2nccnc2c1,?,-3.7%,?,7.5%,-2.6%,?
Cc1cccc(NC(=O)Nc2ccc(S(N)(=O)=O)cc2)c1,11.4%,·,14.2%,1.6%,·,?
COc1ccc2cc(C(=O)NCc3ccccc3CN3CCCC3)ccc2c1,-2.6%,·,-7.5%,-7.7%,·,-1.5%
O=C(Nc1ccccc1C(=O)O)c1cccc(NC(=O)c2ccccc2Cl)c1,9.6%,·,3.6%,-2.0%,·,19µM*
Cc1ccc(C)c(NC(=O)c2cc(-c3cc(C)c(C)cc3O)n[nH]2)c1,3.55µM*,·,?,?,·,?
Cc1cc(O)c(C(=O)/C=C/c2ccc(Cl)cc2)c(=O)o1,-2.7%[1.84 µM],·,19.5%,2.2%,·,2.13µM*
COc1cc(/C=N/NC(=O)c2cccnc2)ccc1OC(=O)c1ccco1,0.7%,-6.2%,-4.6%,-0.1%,3.2%,-20.3%
COc1ccc2nc(N3CCN(C(=O)C4COc5ccccc5O4)CC3)sc2c1 (configuration not stated),2µM*,·,2.82µM*,8.9%,·,6.01µM*
O=C(CSc1nc(-c2ccccc2)[nH]c1-c1ccc(F)cc1)NC1CCCC1,·,·,·,·,-10.4%,-7.8%
COc1ccc(-c2cc(C(=O)NNC(=S)NC(=O)c3c(-c4ccccc4)noc3C)[nH]n2)cc1,2.0%,2.1%,-3.7%,-7.6%,-7.7%,9.53µM*
CN(C)c1ccc(CNC(=O)c2cccn2-c2nnc(N3CCCCC3)s2)cc1,·,·,·,·,·,-12.8%
Cc1cc(C)n(-c2ccc(C(=O)NC3=NCCS3)cc2)n1,3.16µM*,-3.3%,?,?,?,15.1µM*
C[C@@H](CO)NC(=O)c1ccc2c3n(nc2c1)-c1ccccc1CO3,?,·,0.447µM*,?,·,0.601µM*
CCOC(=O)/C(C#N)=C\c1c(OCC)n(CC)c2ccccc12,0.6%,3.6%,1.1%,-4.9%,-14.6%,3.0%
O=C(O/N=C1\CCS(=O)(=O)c2sccc21)c1c(F)cccc1F,-16.2%,-3.4%,-8.6%,-2.1%,-6.1%,4.78µM*
Cc1nn(C)c2c1c(C(F)(F)F)cc(=O)n2CC(=O)Nc1ccc(F)cc1F,·,·,·,·,·,-7.0%
CCSc1nnc(Nc2ccc(C)cc2)s1,2.82µM*,0.6%,3.55µM*,?,?,9.53µM*
CN1c2ccccc2C(=O)C(=C2SCCCS2)S1(=O)=O,-3.3%,·,0.7%,-1.3%,·,19µM*
COc1cc(Nc2ncc3c(n2)CCN(Cc2cc(Br)cs2)C3)cc(OC)c1,·,·,·,·,·,1.7%
COc1ccc(CNC(=O)CCc2c(C)nn(-c3ccc(N4CCCCC4)nn3)c2C)c(OC)c1,·,·,·,·,·,-12.1%
Cc1ccc(C(=O)Sc2cccccc2=O)cc1,-52.2%,·,-39.3%,6.51µM*,·,3.01µM*
CCCN1CCN(c2ncnc3sc(C(=O)Nc4ccc(N(CC)CC)cc4C)c(C)c23)CC1,·,·,·,·,·,-15.7%
Fc1ccc(-c2nnc(CSc3nnc4ccccn34)o2)cc1,?,0.4%,?,?,?,?
SMILES,Rab9 promoter act,Luc counter,NPC1 prom act,ELG1 genotox,SMN2 splice enh,FLuc modulator
Cc1ccc(CN2CC(C(=O)Nc3ccncc3)CC2=O)cc1 (configuration not stated),14.9%,·,-0.8%,-2.5%,·,-0.5%
Clc1ccccc1-c1nnc(-c2cccnc2)o1,?,·,3.98µM*,23.1µM*,·,15.1µM*
COc1ccccc1NC(=O)COC(=O)c1ccc(S(=O)(=O)NCc2ccco2)cc1,-2.1%,-5.8%,-2.0%,-1.7%,-13.7%,12µM*
COc1ccc(N2CCN(C(=O)c3cc4c(-c5ccccc5F)nn(C)c4s3)CC2)cc1,·,·,·,·,-25.8%,-1.8%
CCOc1ccc(Oc2nc(NCC(C)C)nc(N3CCOCC3)n2)nn1,·,·,·,·,?,2.1%
Cc1ccc(C(=O)NCC(=O)OCc2c(F)cccc2Cl)cc1,-0.3%,·,1.5%,13.3%,·,12µM*
CCOC(=O)c1cc(-c2ccc(C)cc2)nc2nc(SC)[nH]c(=O)c12,-1.5%,-1.2%,-2.2%,-1.0%,6.1%,4.78µM*
COc1cc(NC(=O)c2ccc(C)cc2)c(OC)cc1NC(=O)CN1CCOCC1,-6.7%,1.8%,21.0%,-7.0%,1.1%,19µM*
O=S(=O)(O)c1ccc(N=NNc2ccc(Br)cc2)cc1,-2.3%,·,7.6%,0.6%,·,9.53µM*
O=C(C1CC(c2ccccc2O)=NO1)N1CCCCC1 (configuration not stated),4.47µM*,-8.1%,?,13µM*,0.159µM*,15.1µM*
CN1C(=O)/C(=N\OC(=O)c2cccc3ccccc23)c2ccccc21,9.0%,-0.9%,1.5%,5.4%,-10.5%,10.7µM*
Cc1nc(-c2ccccc2)cc(=O)[nH]1,-1.7%,-0.9%,2.7%,3.4%,2.3%,1.9%
O=C(CSCc1ccccc1)Nc1ccc(F)c(F)c1,?,-0.9%,24.4%,?,?,16.9µM*
O=C(Cc1c(F)cccc1Cl)Nc1ccncc1,-3.9%,-2.6%,-2.4%,-7.1%,-36.5%,3.4%
O=C(COc1ccc(CO)cc1Cl)Nc1ccc(F)cc1,1.12µM*,-20.3%,2µM*,0.366µM*,-8.3%,0.849µM*
CCCNC(=O)CCc1c(C)nc2nc(CNC(=O)c3ccccc3)nn2c1C,·,·,·,·,-6.3%,-1.7%
COc1ccc(OCc2ccc(-c3nc(C#N)c(N4CCN(C)CC4)o3)o2)cc1,·,·,·,·,·,-9.0%
CCc1ccccc1NC(=O)c1ccc(F)c(S(=O)(=O)N2CCN(c3ccccc3OC)CC2)c1,·,·,·,·,·,-6.1%
O=C(Nc1ccccc1C(=O)O)c1ccc(NC(=O)C2CC2)cc1,0.0%,·,0.7%,-10.7%,·,-0.2%
Cc1nn(C)c(C)c1/C=N/NC(=O)c1csc2ccccc12,26.0%,3.4%,-2.3%,14.5%,-3.5%,16.9µM*
CCC(=O)Nc1cccc(-c2nc3ccccc3o2)c1,23.8%,3.7%,10.4%,11.4%,13.6%,?
CCOc1ccc(CNC(=O)c2ccc3c(c2)nc2n3CCOC2)cc1,·,·,·,·,·,-13.3%
CSc1nn(Cc2ccc(C)cc2)c(N)c1S(=O)(=O)c1ccccc1,·,·,·,·,-45.3%,-11.0%
Cc1cc(NS(=O)(=O)c2ccc(NC(=O)COc3ccc(Br)cc3C)cc2)no1,·,·,·,·,-11.3%,21.3µM*
O=C(Cc1cccs1)Nc1c(C(=O)Nc2ccc(F)cc2)oc2ccccc12,·,·,·,·,7.2%,2.5%
